Compound activity as filed in PubChem.
TDP1 cell noCPT – qHTS for Inhibitors of human tyrosyl-DNA phosphodiesterase 1 (TDP1): qHTS in cells in absence of CPT | DT40 Tdp1-/- hTDP1 cells, no CPT, ATP luminescence, 48 h | Potency, µM (titrated, usually from 46.2 µM), without a hit: at the highest dose activity change, negative = growth inhibition, hits mostly inhibitors | actives 15% (n = 420,000) | AID 686978, 2013; also: nearly all actives have a fitted effect of over 55% in size
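Chicken DT40 Tdp1-/- cells complemented with human TDP1, screened without camptothecin (DMSO vehicle only), 400 cells/well. Compounds pin-transferred, cells incubated at 37 °C for at least 48 hr. Growth read as ATP-dependent luminescence (CellTiter-Glo, 30 min at RT).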
TDP1 inh – inhibitors of human tyrosyl-DNA phosphodiesterase TDP1 | Q9NUW8 | recombinant TDP1, AlphaScreen DNA substrate cleavage | Potency, µM (titrated, usually from 130 µM), without a hit: top-dose activity change, negative = inhibition, hits mostly inhibitors | actives 0.28% (n = 350,000); also: nearly all actives have a fitted effect of over 40% in size
Target sequence (Q9NUW8 whole entry, looked up): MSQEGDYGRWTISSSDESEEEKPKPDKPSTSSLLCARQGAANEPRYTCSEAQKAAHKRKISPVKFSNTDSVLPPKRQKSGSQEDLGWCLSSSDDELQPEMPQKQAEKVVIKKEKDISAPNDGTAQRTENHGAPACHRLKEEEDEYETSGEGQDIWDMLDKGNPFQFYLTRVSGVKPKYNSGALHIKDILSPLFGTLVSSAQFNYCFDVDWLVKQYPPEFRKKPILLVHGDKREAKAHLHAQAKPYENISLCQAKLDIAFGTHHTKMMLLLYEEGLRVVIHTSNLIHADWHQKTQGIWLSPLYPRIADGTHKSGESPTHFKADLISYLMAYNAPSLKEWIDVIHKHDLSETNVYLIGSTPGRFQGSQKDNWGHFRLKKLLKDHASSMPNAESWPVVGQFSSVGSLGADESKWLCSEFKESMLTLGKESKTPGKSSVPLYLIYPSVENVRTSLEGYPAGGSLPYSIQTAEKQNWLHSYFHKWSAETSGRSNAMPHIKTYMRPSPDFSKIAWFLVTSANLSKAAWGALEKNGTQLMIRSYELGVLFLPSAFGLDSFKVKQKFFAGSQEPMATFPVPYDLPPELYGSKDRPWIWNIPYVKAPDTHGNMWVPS
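Recombinant human Tdp1 (E. coli-expressed, 1 nM final) preincubated with compounds 15 min at room temperature, then 5'-biotin/3'-phosphotyrosine-FITC DNA substrate (15 nM final) added for 5 min. AlphaScreen beads (10 ug/ml final) added 10 min; cleavage lowers signal.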
PLK1 PBD block – PLK1 (human) polo-box domain binding inhibition | P53350 | AID 720504 | Plk1 PBD binding of FITC phosphopeptide, fluorescence polarization | Potency, µM, for the others: max response, negative = inhibition, usual class: inhibitors | actives 2.8% (n = 360,000); also: series mostly up to about 57 µM; nearly all actives have a fitted effect of over 65% in size
DT40 TDP1 CPT – growth inhibition of DT40 Tdp1-/-;hTDP1 cells with camptothecin (screen for TDP1 inhibitors). chicken DT40 Tdp1-/-;hTDP1 cells + 20 nM CPT, ATP luminescence, 48 h. Potency, µM (top dose mostly 46.2 µM), inactives show at the top dose activity change, negative = growth inhibition, hits mostly inhibitors. actives 12% (n = 420,000). AID 686979; also: nearly all actives have a fitted effect of over 55% in size
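Chicken DT40 Tdp1-/- cells complemented with human TDP1, 400 cells/well, exposed to compounds plus 20 nM camptothecin for at least 48 h at 37 C; viability read as ATP content by CellTiter-Glo luminescence.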
VDR inh – inhibitors of human vitamin D receptor | P11473 | VDR-SRC2-3 peptide fluorescence polarization, 2 h | Potency, µM, without a hit: max response, negative = inhibition, hits mostly inhibitors | actives 0.93% (n = 400,000) | AID 504847
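FP read-out; VDR + SRC2-3 coactivator peptide; 23 nl compound by pintool; 2 h RT incubation; reagents held at 4 deg C, protected from light.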
KAT2A inh – GCN5L2 (KAT2A) acetyltransferase inhibition. Potency, µM (titrated, usually from 58.9 µM), inactives show top-dose activity change, negative = inhibition, hits mostly inhibitors. GCN5L2 HAT assay, ThioGlo1 CoA-SH fluorescence. actives 0.21% (n = 390,000). Q92830
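Enzyme at 20nM final was mixed with library compounds for 15 min at room temperature. Peptide H3(1-25) at 75uM, acetyl-CoA at 70uM and ThioGlo1 at 50uM were then added. Plates were read immediately and after 20 min (Ex340nm/Em540nm).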
Active calls of the source: *; [ ] = dose if it differs, or a comment. Rows were chosen to be rich in hits. Some 18% of all compounds tested hit in one or more screens of this group. Calls follow the shape of the dose curve; as a rule, active = well fitted curve in the direction sought with a large enough effect; inconclusive = small, poorly fitted or top-dose-only effect, or another doubt; inactive = no such curve, though single readings can be large; an effect the other way counts as inactive or inconclusive. % is scaled to controls: 0 for no effect and ±100 for the full control effect; potency is read from the fitted curve at half-maximal effect.

Results for COc1ccccc1-c1cc(C(F)(F)F)nc(S(=O)(=O)CCCC(=O)N2CCCCC2C)n1 (stereo not given) ?
TDP1 cell noCPT: 4.1µM*; TDP1 inh: 4%; PLK1 PBD block: inconclusive; DT40 TDP1 CPT: 4.1µM*; VDR inh: 32µM*; KAT2A inh: -1%

How did Cc1ccc(S(=O)(=O)N(CC(=O)N2CCN(c3ccc(F)cc3)CC2)C2CCCCC2)cc1 do in these assays?
TDP1 cell noCPT: 21µM*; TDP1 inh: 4%; PLK1 PBD block: -3%; DT40 TDP1 CPT: inconclusive; VDR inh: -18%; KAT2A inh: -12%

How did Cc1cc(Nc2ccccc2C)n2nc(Cc3ccc(Cl)cc3)nc2n1 do in these assays?
TDP1 cell noCPT: inconclusive; TDP1 inh: 7%; DT40 TDP1 CPT: inconclusive; VDR inh: 7%; KAT2A inh: -2%

How did CCc1nc2ccc(C(=O)NCc3ccc(OC)cc3)cn2c1N(CC)CCOC do in these assays?
TDP1 cell noCPT: inconclusive; PLK1 PBD block: -9%; DT40 TDP1 CPT: 15µM*

How did CCN1CCN(C(=O)CCc2nnc3ccc(N4CCN(c5cccc(OC)c5)CC4)nn23)CC1 do in these assays?
TDP1 cell noCPT: -22%; TDP1 inh: 4%; PLK1 PBD block: 1%; DT40 TDP1 CPT: -15%; VDR inh: -12%; KAT2A inh: 1%

How did O=C(Cn1c(=O)n(-c2ccc(Cl)cc2)c(=O)c2c3c(sc21)CCCCC3)Nc1cccc(Cl)c1 do in these assays?
TDP1 cell noCPT: inconclusive; TDP1 inh: 8%; DT40 TDP1 CPT: inconclusive; VDR inh: -6%; KAT2A inh: -8%

Results for COc1ccc(NS(=O)(=O)c2ccc3[nH]c4c(c3c2)CCCC4)c(OC)c1 ?
TDP1 cell noCPT: 21µM*; TDP1 inh: 7%; DT40 TDP1 CPT: 21µM*; VDR inh: 19%; KAT2A inh: -13%

How did Cc1ccc(/C=C/C(=O)Nc2cccc(S(=O)(=O)N3CCOCC3)c2)o1 do in these assays?
TDP1 cell noCPT: inconclusive; TDP1 inh: 1%; PLK1 PBD block: -15%; DT40 TDP1 CPT: 23µM*; VDR inh: -9%; KAT2A inh: 25%

How did COc1ccc(OC)c(S(=O)(=O)N2Cc3ccccc3CC2C(=O)Nc2ccc(C(C)=O)cc2)c1 (stereo not given) do in these assays?
TDP1 cell noCPT: 10µM*; TDP1 inh: 10%; DT40 TDP1 CPT: inconclusive; VDR inh: 9%; KAT2A inh: -8%

How did O=C1NC(=O)C2(CCCCC2C2CCCCC2)N1 (stereo not given) do in these assays?
TDP1 cell noCPT: -22%; PLK1 PBD block: -2%; DT40 TDP1 CPT: 5%; VDR inh: -4%

What do the screens show for `FC(F)(F)c1cccc(N2CCN(c3ncnc4c3nc3n4CCCC3)CC2)c1`?
TDP1 cell noCPT: 9.2µM*; TDP1 inh: -1%; DT40 TDP1 CPT: 9.2µM*; VDR inh: 10%; KAT2A inh: -6%

Results for O=C(Nc1ccc2oc(-c3ccncc3)nc2c1)c1ccc(F)cc1 ?
TDP1 cell noCPT: -20%; TDP1 inh: 79µM*; PLK1 PBD block: -23%; DT40 TDP1 CPT: -3%; VDR inh: -5%; KAT2A inh: -23%

Results for Cc1ccccc1OCCn1cc(C(=O)c2ccco2)c2ccccc21 ?
TDP1 cell noCPT: 23µM*; TDP1 inh: 5%; DT40 TDP1 CPT: inconclusive; VDR inh: 12%; KAT2A inh: 4%

What do the screens show for `Oc1ccccc1-c1n[nH]c(-c2ccccc2O)n1`?
TDP1 cell noCPT: 5.2µM*; PLK1 PBD block: -5%; DT40 TDP1 CPT: 3.7µM*; VDR inh: 7%

What do the screens show for `CCCCN1CCC(COC(=O)c2cc(Cl)c(N)c3c2OCCO3)CC1`?
TDP1 cell noCPT: -25%; TDP1 inh: 11%[56.1 µM]; PLK1 PBD block: 3%; DT40 TDP1 CPT: 5%; VDR inh: -4%; KAT2A inh: -8%

How did Cc1cccc(C(=O)N=c2sccn2C)c1[N+](=O)[O-] do in these assays?
TDP1 cell noCPT: -27%; TDP1 inh: 4%; PLK1 PBD block: 0%; DT40 TDP1 CPT: inconclusive; VDR inh: -5%; KAT2A inh: -1%

Results for O=S(=O)(Nc1cccc(-c2cn3cccnc3n2)c1)c1ccc(Cl)cc1 ?
TDP1 cell noCPT: inconclusive; TDP1 inh: -1%; PLK1 PBD block: -6%; DT40 TDP1 CPT: inconclusive; VDR inh: 9%; KAT2A inh: -17%

What do the screens show for `COc1ccc(/C=C/c2cc(=O)c3cc(Cl)ccc3o2)cc1`?
TDP1 cell noCPT: 21µM*; TDP1 inh: 4%; PLK1 PBD block: -6%; DT40 TDP1 CPT: inconclusive; VDR inh: -5%; KAT2A inh: -15%

How did COc1ccc(CN2CC[C@H]3C=CC[C@@H](C(=O)Nc4nccs4)[C@H]3C2=O)cc1OC do in these assays?
TDP1 cell noCPT: -6%; DT40 TDP1 CPT: -19%

What do the screens show for `O=C1N(c2ccccc2C(F)(F)F)O[C@@]1(c1ccccc1)C1CCCC1`?
TDP1 cell noCPT: 0%; TDP1 inh: inconclusive; PLK1 PBD block: inconclusive; DT40 TDP1 CPT: -22%; VDR inh: -17%; KAT2A inh: -2%

What do the screens show for `CS(=O)(=O)N1CCC(C(=O)N2CCN(C(c3ccccc3)c3ccccc3)CC2)CC1`?
TDP1 cell noCPT: inconclusive; TDP1 inh: 3%; PLK1 PBD block: -23%; DT40 TDP1 CPT: inconclusive; VDR inh: 0%; KAT2A inh: -3%

What do the screens show for `Cc1ccnc(NC(=O)c2ccc(Cl)c(S(=O)(=O)N3CCCC3)c2)c1`?
TDP1 cell noCPT: inconclusive; PLK1 PBD block: 6%; DT40 TDP1 CPT: inconclusive; VDR inh: 5%; KAT2A inh: -5%

How did Oc1ccc2cccnc2c1 do in these assays?
TDP1 cell noCPT: inconclusive; TDP1 inh: 0%; PLK1 PBD block: 27µM*; DT40 TDP1 CPT: inconclusive; VDR inh: -6%; KAT2A inh: -11%

Results for CCN(Cc1ccccc1)C(=O)c1cccc(S(=O)(=O)N2CCN(c3ccc(F)cc3)CC2)c1 ?
TDP1 cell noCPT: 16µM*; TDP1 inh: 1%; PLK1 PBD block: -8%; DT40 TDP1 CPT: 18µM*; VDR inh: -14%; KAT2A inh: -3%

How did CC(=O)N1CCC[C@H]1C(=O)NCC1Cc2cc(-c3cnccn3)cc(Cl)c2O1 (stereo not given in full) do in these assays?
TDP1 cell noCPT: -13%; DT40 TDP1 CPT: -7%
